# The list is not random: actives were taken first. Their share in the collection is about 2.1%.
# BaF3 parental = counter-screen for JAK2V617F inhibitors: parental Ba/F3 viability inhibitors | CellTiter-Glo ATP luminescence | inhibition, % at 5.6 µM | actives 1.1% (n = 220,000);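 active = inhibition above a per-campaign cutoff, the mean inhibition of all tested compounds plus 3 SD, cut at about 27% in these data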
# aSyn UTR inh = MLPCN primary screen, SNCA 5' untranslated region. alpha-synuclein 5'UTR reporter, inhibitor activity. inhibition, % (tested at 7.5 µM). actives 0.82% (n = 300,000). AID 1813; in the data active = inhibition above about 60%;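 also: H4 neuroglioblastoma cells stably carrying SNCA 5'UTR luciferase fusion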
# Ba/F3 V617F tox = reduce viability of Ba/F3 cells dependent on JAK2V617F | inhibition, % at 5.6 µM | actives 1.1% (n = 220,000) | Ba/F3 EpoR-JAK2V617F viability, ATP luminescence;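 active = inhibition above the campaign mean plus 3 SD over all tested compounds, cut at about 24% in these data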;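 also: cytokine-independent growth of Ba/F3 cells driven by EpoR plus mutant JAK2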
# APP 5UTR inh = APP translation inhibition; SH-SY5Y APP 5'UTR-luciferase reporter, luminescence; inhibition, % at 2 µM; actives 0.82% (n = 190,000);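 active = inhibition above a set limit, derived from the sample mean plus 3 SD, cut at about 45% in these data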
# KLF5 inhibitor = suppresses KLF5 promoter-driven expression | actives 0.23% (n = 290,000) | DLD-1 KLF5 promoter-luciferase reporter, luminescence | inhibition, % at 5 µM;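 active = inhibition above a per-plate limit of that plate's mean compound inhibition plus 3 SD, cut at about 60% in these data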;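 also: higher means less KLF5 promoter-driven luciferase light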
# IEC-6 cytotox = counter-screen for KLF5 inhibitors: cytotoxicity in IEC-6 cells; AID 1825; actives 0.78% (n = 290,000); inhibition, % at 5 µM; IEC-6 cytotoxicity, luminescence viability; in the data active = inhibition above about 22%
# BaF3 tox 2 = counter-screen for JAK2V617F inhibitors: parental Ba/F3 viability inhibitors | inhibition, % at 5.6 µM | actives 31% (n = 580) | AID 1520 | CellTiter-Glo luminescence; cells kept alive by added IL-3 | shares compounds with Ba/F3 V617F tox;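 active = cell growth inhibition above the hit limit set in the earlier mutant JAK2 cell screen, cut at about 27% in these data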
# JAK2V617F confrm = confirmation: loss of viability in JAK2V617F-dependent Ba/F3 cells; shares compounds with Ba/F3 V617F tox; Ba/F3 EpoR-JAK2V617F viability, CellTiter-Glo luminescence; inhibition, % at 5.6 µM; actives 66% (n = 580); AID 1521;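 active = mean inhibition above the hit cutoff derived in the earlier primary screen, cut at about 25% in these data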;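 also: higher means lower luminescence from reduced cell ATP and viability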
# Numbers stand for hits; 0 = inactive; - = no result shown.
SMILES,BaF3 parental,aSyn UTR inh,Ba/F3 V617F tox,APP 5UTR inh,KLF5 inhibitor,IEC-6 cytotox,BaF3 tox 2,JAK2V617F confrm
CCOc1ccc(CCNC(=O)COC(=O)C2CC2)cc1OCC,-,0,-,-,-,-,-,-
O=C(Nn1c(-c2ccc(F)cc2)nc2ccccc2c1=O)c1cccnc1,0,0,65.6,0,0,0,0,0
CC(=O)C1=C(c2ccc(Br)cc2)C(=O)c2ccccc2C1=O,0,0,26.3,68.3,0,0,105.3,98.3
Cc1ccc(OCCOC(=O)Cn2nc(C)c([N+](=O)[O-])c2C)cc1,0,0,26.1,0,0,0,0,0
OC(c1cc(-c2ccc(Cl)cc2)nc2ccccc12)C1CCCCN1 (centres undefined),0,96,65,-,0,34,0,0
CCS(=O)(=O)CCSc1nc(C)cc(C)c1C#N,0,0,99.5,0,0,0,0,0
CCOc1ccccc1N1CCN(Cc2cccc(OC)c2O)CC1,0,0,40,0,0,0,0,0
Cc1cccc(Nc2nc(NCc3ccco3)c3ccccc3n2)c1,0,0,33,0,0,0,49,52
Cc1ccnn1CCC(=O)N1CCCC(Nc2ccc(F)c(F)c2)C1 (centres undefined),-,0,-,-,0,0,-,-
CN(C)S(=O)(=O)c1ccc(-c2csc(N/N=C/c3ccc(O)cc3)n2)cc1,0,0,45,-,0,0,49,94
CCOC(=O)CSc1nnc(NC(=O)c2ccc3c(c2)OCO3)s1,-,0,-,-,0,0,-,-
COc1ccc(OCC(=O)Nc2ccc(N3CCN(Cc4ccccc4F)CC3)cc2)cc1,-,0,-,-,0,0,-,-
NC(=O)/C(=N\OC(=O)c1ccco1)c1nc(-c2ccc(Br)cc2)cs1,0,0,31.2,0,0,0,0,30.7
CCCCCCCCCC(=O)N/N=C(\C)c1cccnc1,0,0,0,0,0,0,-,-
COc1ccc(S(=O)(=O)N2CCCCC2)cc1NC(=O)C1COc2ccccc2O1 (centres undefined),-,0,-,-,-,-,-,-
COc1ccc(Nc2ccc3c(c2)=NC2(CCCCC2)[N+]=3[O-])cc1,0,0,44.2,49.2,0,0,0,99.7
O=C1CCCN1CC(=O)N1CCCC(N2CCN(c3cccc(Cl)c3)CC2)C1 (centres undefined),-,0,-,-,0,0,-,-
O=C(Nc1ccc(C#Cc2ccccc2)cc1)C1CC1,0,0,38.3,0,0,0,0,0
Cc1nc([N+](=O)[O-])c(Br)n1Cc1ccc(Cl)c(Cl)c1,0,0,46.4,0,0,0,0,84.6
O=c1ccc2cc(S(=O)(=O)NCc3ccccc3)ccc2[nH]1,-,0,-,-,0,0,-,-
O=C(c1ccccc1)N1N=C(c2ccccc2)CC1(O)C(F)(F)F (centres undefined),-,0,-,-,0,0,-,-
CCN(CC)c1ccc2c(c1)OC(N)=C(C#N)C2c1cccnc1 (centres undefined),0,75.3,83.5,94.4,0,0,78.4,97.7
Cc1csc(NC(=O)CSc2nccn2C)n1,-,0,-,-,0,0,-,-
Cc1cccc(N2CCN(Cc3cn(C)nc3-c3ccccc3F)CC2)n1,0,0,24.2,74.0,0,53.5,75.8,96.5
COc1ccc(C(CCNC(C)c2ccccc2)C(C)C)cc1 (centres undefined),0,0,0,-,0,0,-,-
SMILES,BaF3 parental,aSyn UTR inh,Ba/F3 V617F tox,APP 5UTR inh,KLF5 inhibitor,IEC-6 cytotox,BaF3 tox 2,JAK2V617F confrm
O=C(CCOc1ccccc1)N1CCN(c2ccc(O)cc2)CC1,0,0,24.5,-,0,0,0,0
[O-][n+]1ccccc1SCc1ccccc1,-,0,-,-,-,-,-,-
Cc1ccccc1CN(CC1CCC(C(=O)O)CC1)C(=S)Nc1ccccc1F (centres undefined),0,0,0,0,0,0,-,-
O=C(NC(NC1CCS(=O)(=O)C1)C(Cl)(Cl)Cl)c1ccc(Br)cc1 (centres undefined),0,0,36.0,0,0,0,0,24.3
CN(CC(=O)NCCCN1CCOCC1)S(=O)(=O)c1cc(Cl)ccc1Cl,-,0,-,-,0,0,-,-
CCCCN(CC)Cc1ccc(CNC(=O)Nc2ccc(F)cc2)o1,0,0,47.9,0,0,0,0,38.9
CCC(C)[C@H](NS(=O)(=O)c1ccc(C)cc1)C(=O)N1CCC(C(=O)N[C@@H](Cc2ccccc2)C(=O)O)CC1 (some centres undefined),-,0,-,-,0,0,-,-
C/C(=N/NC(=O)c1ccccn1)c1ccc(O)cc1,0,0,0,-,0,0,-,-
Cc1nc2cc(-c3ccccc3)sc2c(=O)n1N,0,110.7,25.4,0,65.0,0,48.3,36.7
COc1ccccc1N1CCN(CCOc2c(OC)cccc2OC)CC1,0,0,26,0,0,0,0,0
O=C(Nc1cccs1)Nc1ccccc1Cl,0,0,0,0,0,0,-,-
COc1ccc(F)cc1C(=O)C1CCCN(C(=O)c2cccc(N(C)C)c2)C1 (centres undefined),0,0,101.8,0,0,0,0,0
O[C@@H](c1cc(C(F)(F)F)nc2c(C(F)(F)F)cccc12)[C@H]1CCCCN1,-,0,-,-,-,-,-,-
O=C(c1ccco1)N(Cc1cc2ccccc2[nH]c1=O)CC1CCCO1 (centres undefined),0,0,68.5,0,0,0,0,0
CC1=CC(C)(C)N(S(=O)(=O)c2ccc(C)cc2)c2ccccc21,0,0,30,0,0,0,46,94
CCOc1ccccc1NC(=O)c1ccc(C(=O)Nc2ccccc2OCC)nc1,-,0,-,-,0,0,-,-
O=C(C=C=Nc1ccccc1)C(=O)N=C=Cc1ccccc1,0,0,67.5,-,0,0,0,79.0
O=C(O)CCn1nnc(-c2cccs2)n1,0,0,0,0,0,0,-,-
COc1ccc(/C=C(/NC(=O)c2ccccc2)C(=O)N2CCOCC2)cc1OC,-,0,-,-,0,0,-,-
CCOC(=O)Cn1nc(C)c([N+](=O)[O-])c1C,0,0,0,0,0,0,-,-
COc1ccc(CCNC(=O)CCCc2ccccc2)cc1OC,-,0,-,-,0,0,-,-
COc1ccc(OC)c(C2CC(=O)c3c([nH]c(C(=O)OC(C)C)c3C)C2)c1 (centres undefined),0,0,68,95,0,0,57,90
CN(C)c1cccc(C(=O)N2CCCC(C(=O)c3cc(F)ccc3F)C2)c1 (centres undefined),0,0,0,0,0,0,-,-
C/C(=N\NC(=O)c1c(Cl)c(C)nn1C)c1cccc(NC(=O)C2CCCC2)c1,-,0,-,-,0,0,-,-
Cc1ccc(O)c(NC(=O)C2CCCCC2)c1,0,0,24.9,-,0,0,0,50.1
COc1ccc(C)cc1N(C(=O)c1snc(C(N)=O)c1N)C(C(=O)NC1CCCCC1)c1ccc(C)o1 (centres undefined),-,0,-,-,0,0,-,-
COc1ccc(-c2cc(N)n(S(=O)(=O)c3c(F)c(F)c(F)c(F)c3F)n2)cc1OC,0,0,44.8,0,0,0,93.2,93.2
